In the library only some 2.6% were active in any assay of this set; here they are far more common.
SmPrx2 inh: inhibitors of Schistosoma mansoni peroxiredoxin 2. S. mansoni Prx2 activity coupled to TGR/GSH (TGR is thioredoxin glutathione reductase), NADPH fluorescence loss, qHTS. Potency, µM. actives 0.07% (n = 65,000). AID 448
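Coupled assay in which S. mansoni TGR passes NADPH reducing equivalents via glutathione to Prx2, which reduces H2O2. Compounds were preincubated 15 min at room temperature with 25 nM TGR/50 nM Prx2 mix. Kinetic NADPH fluorescence loss (ex 365/em 450 nm) was monitored.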
AmpC nodet inh: blocks E. coli AmpC beta-lactamase in absence of detergent | AmpC nitrocefin hydrolysis, absorbance 480 nm, no detergent | Potency, µM (highest dose often 28.7 µM), inactives show top-dose activity change, negative = inhibition | actives 1.8% (n = 71,000) | AID 585; further: % of control where 0% means no effect
Target sequence (P00811 whole entry, looked up): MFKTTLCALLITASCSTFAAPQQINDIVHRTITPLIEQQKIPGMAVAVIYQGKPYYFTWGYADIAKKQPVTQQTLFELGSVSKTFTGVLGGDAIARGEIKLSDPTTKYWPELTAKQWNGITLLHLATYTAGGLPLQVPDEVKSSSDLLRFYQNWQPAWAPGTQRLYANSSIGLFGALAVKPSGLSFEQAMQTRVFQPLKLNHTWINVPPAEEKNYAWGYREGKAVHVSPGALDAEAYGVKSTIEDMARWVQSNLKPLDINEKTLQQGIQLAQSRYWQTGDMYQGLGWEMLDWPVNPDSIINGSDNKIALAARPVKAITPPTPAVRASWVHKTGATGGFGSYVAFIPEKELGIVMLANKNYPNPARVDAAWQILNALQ
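AmpC, 20 mM phosphate pH 7.0; 15 min cpd preinc, RT; start with nitrocefin (800 uM stock); A480 kinetic read, 20 s intervals, 4 min. No-enzyme wells = negative control.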
AmpC inh det: AmpC beta-lactamase inhibition, detergent assay. P00811. purified AmpC, nitrocefin hydrolysis with detergent. Potency, µM (top dose mostly 28.7 µM), for inactives: at the highest dose activity change, negative = inhibition. actives 0.09% (n = 71,000). AID 584; active means well fitted curve in the direction sought with a large enough effect; inconclusive means small, poorly fitted or top-dose-only effect; further: on the % scale 0 is the no-effect control and ±100 the full control effect
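E. coli AmpC (5.3 nM) in 20 mM phosphate pH 7.0 with 0.01% Triton X-100, preincubated 15 min RT with compound; nitrocefin (2 uL of 800 uM stock) hydrolysis followed by 480 nm absorbance every 20 s over 4 min.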
Anthrax LT inh: inhibitors of anthrax lethal toxin internalization | AID 912 | Potency, µM (top dose mostly 40 µM), inactives show at the top dose activity change, negative = inhibition, most hits filed as inhibitors | Cells, anthrax lethal toxin internalization, FRET ratio (460/530) | actives 0.67% (n = 70,000); further: on the % scale 0 is the no-effect control and ±100 the full control effect; nearly all actives have a fitted effect of over 50% in size
The depositor's hits bear a star; [ ] = dose if it differs, or a comment. Unless noted, the call rests on the fitted dose curve. Potency means the concentration at half of the fitted maximal effect.

Results for Cc1cc(C(=O)N2CCN(c3ncccn3)CC2)sc1-c1ccccc1 ?
SmPrx2 inh: >57; AmpC nodet inh: 56%; AmpC inh det: -4%; Anthrax LT inh: -9%

How did CCC(C)NC(=O)CCC(=O)Nc1ccc2nc(N3CCOCC3)cc(C)c2c1 (stereo not given) do in these assays?
SmPrx2 inh: >57; AmpC nodet inh: 31%; AmpC inh det: -4%; Anthrax LT inh: 6%

Results for CCOC(=O)CCc1c(C)nc2c(c(C)nn2C(C)(C)C)c1C ?
SmPrx2 inh: >57; AmpC nodet inh: 4µM*[single pt active]; AmpC inh det: 13%; Anthrax LT inh: inconclusive

How did CC[C@@]12CCCN3CC[C@@]4(c5ccc(OC)c(O)c5N(C(C)=O)[C@H]4CC1)[C@H]32 do in these assays?
SmPrx2 inh: >57; AmpC nodet inh: 10%; AmpC inh det: -2%; Anthrax LT inh: 7%

Results for COc1cccc(-c2ccc3ncnc(NCc4ccccc4)c3c2)c1 ?
SmPrx2 inh: >57; AmpC nodet inh: -12%; AmpC inh det: 4%; Anthrax LT inh: inconclusive

How did O=C(NCCCN1CCCCC1)C1(S(=O)(=O)c2ccc(Cl)cc2)CC1 do in these assays?
SmPrx2 inh: >57; AmpC nodet inh: 4µM*[single pt active]; AmpC inh det: 14%; Anthrax LT inh: -5%

What do the screens show for `CCN1CCCC1CNC(=O)c1cc2c(-c3ccc(Cl)cc3)nn(C)c2s1` (stereo not given)?
SmPrx2 inh: >57; AmpC nodet inh: 4µM*[single pt active]; AmpC inh det: 14%; Anthrax LT inh: 4µM*

What do the screens show for `Cc1nnc2ccc(N3CCN(c4ccccn4)CC3)nn12`?
SmPrx2 inh: >57; AmpC nodet inh: 4µM*[single pt active]; AmpC inh det: 15%; Anthrax LT inh: -4%

Results for Cc1noc(C)c1S(=O)(=O)N(CC(=O)Nc1ccc2c(c1)OCO2)c1ccc(C(C)C)cc1 ?
SmPrx2 inh: >57; AmpC nodet inh: -1%; AmpC inh det: 4%; Anthrax LT inh: inconclusive

How did COc1ccccc1C(=O)N(Cc1ccco1)C1CCS(=O)(=O)C1 (stereo not given) do in these assays?
SmPrx2 inh: >57; AmpC nodet inh: 8%; AmpC inh det: 15%; Anthrax LT inh: 3%

Results for COc1ccc(CNc2ncncc2-c2ccoc2)c(OC)c1 ?
SmPrx2 inh: >57; AmpC nodet inh: 50%; AmpC inh det: 12%; Anthrax LT inh: 2%

How did O=C(Cn1c(C(=O)N2CCc3ccccc3C2)cc2sccc21)c1ccccc1 do in these assays?
SmPrx2 inh: >57; AmpC nodet inh: 16µM*[single pt active]; AmpC inh det: 6%; Anthrax LT inh: inconclusive

What do the screens show for `COC(=O)C(C)Sc1nnc(Cc2cc(=O)[nH]c(=O)[nH]2)n1-c1ccc(OC)cc1` (stereo not given)?
SmPrx2 inh: >57; AmpC nodet inh: 4µM*[single pt active]; AmpC inh det: 13%; Anthrax LT inh: -12%

What do the screens show for `CC1CC(C)CN(S(=O)(=O)c2ccc(NC(=O)C3COc4ccccc4O3)cc2)C1` (stereo not given)?
SmPrx2 inh: >57; AmpC nodet inh: 16µM*[single pt active]; AmpC inh det: 7%; Anthrax LT inh: inconclusive

What do the screens show for `O=[N+]([O-])c1cccc(Cl)c1`?
AmpC nodet inh: -2%; AmpC inh det: 5%; Anthrax LT inh: -2%

What do the screens show for `O=C(Cc1ccc2c(c1)OCCO2)c1c(O)cc(O)cc1O`?
SmPrx2 inh: >57; AmpC nodet inh: 10µM*; AmpC inh det: -4%; Anthrax LT inh: -1%

How did COc1cccc(C2CC(c3ccccc3)Nc3nc(N)nn32)c1 (stereo not given) do in these assays?
SmPrx2 inh: >57; AmpC nodet inh: 4µM*[single pt active]; AmpC inh det: 9%; Anthrax LT inh: 4%

What do the screens show for `OC[C@@H]1NC[C@@H](O)[C@H]1O`?
SmPrx2 inh: >57; AmpC nodet inh: 5%; AmpC inh det: 1%; Anthrax LT inh: 10%

How did CCOc1ccc(OCC)c(NC(=O)C2COc3ccccc3O2)c1 (stereo not given) do in these assays?
SmPrx2 inh: >57; AmpC nodet inh: 4%; AmpC inh det: 0%; Anthrax LT inh: 3%

Results for FC(F)(F)c1cc(-c2ccco2)nc(NCc2ccco2)n1 ?
SmPrx2 inh: >57; AmpC nodet inh: -7%; AmpC inh det: 16%; Anthrax LT inh: inconclusive

What do the screens show for `O=S(=O)(c1ccc(Oc2ccc(S(=O)(=O)N3CCOCC3)cc2)cc1)N1CCOCC1`?
AmpC nodet inh: 108%; AmpC inh det: -1%; Anthrax LT inh: -15%

How did CN1CCN(c2ncnc3ccc(-c4cccnc4)cc23)CC1 do in these assays?
SmPrx2 inh: >57; AmpC nodet inh: -5%; AmpC inh det: 9%; Anthrax LT inh: 3%

What do the screens show for `CCOC(=O)C1CCCN(c2c(NCCc3ccc(S(N)(=O)=O)cc3)c(=O)c2=O)C1` (stereo not given)?
SmPrx2 inh: >57; AmpC nodet inh: 4µM*[single pt active]; AmpC inh det: 13%; Anthrax LT inh: 0%

High-throughput results: PubChem BioAssay, National Center for Advancing Translational Sciences (NCATS)
